# Screening results as filed in PubChem.
# HttQ103 aggreg – inhibitors of mutant huntingtin aggregate formation in PC12 cells; 220,000 compounds, 1.1% hits; Potency, µM (highest dose often 46.1 µM), for inactives: at the highest dose activity change, negative = inhibition, hits mostly inhibitors; PC12 HttQ103-GFP aggregates, Acumen cytometry, 40 h; active means well fitted curve in the direction sought with a large enough effect; inconclusive means small, poorly fitted or top-dose-only effect, or another doubt; inactive means no such curve, though single readings can be large; an effect the other way counts as inactive or inconclusive; further: potency means the concentration at half of the fitted maximal effect; on the % scale 0 is the no-effect control and ±100 the full control effect; nearly all actives have a fitted effect of over 60% in size
#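 Ecdysone-promoter PC12 model expressing HTT exon 1 Q103 fused to GFP, induced by tebufenozide at 100 nM final. Compounds titrated; aggregates sized 1–25 µm scored on a 488 nm laser cytometer.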
# PNC inhibitor – perinucleolar compartment assembly inhibition | PC3M PTB-GFP, PNC prevalence imaging, 16 h; stronger effect = lower value | activity change (PNC), negative = inhibition, % at 10 µM | 140,000 compounds, 3.1% hits;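 active means readout at or below -70, meaning at least 70% loss of cells showing the perinucleolar compartment, a nuclear body marking cancer cells; inconclusive means readout between -30 and a set limit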;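 further: plate controls were DMSO wells for no effect and camptothecin positive control wells for full effect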
#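 Read-out is percentage of cells bearing a perinucleolar compartment, from automated 20x imaging of fixed, Hoechst-stained PC3M PTB-GFP cells. Cells were seeded 4 h, then exposed 16 h to compound (23 nl of library stock) in duplicate plates.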
# HTT cytoprotect – cytoprotection in Huntington HTT-Q103 PC12 cell model; 230,000 compounds, 0.14% hits; PC12 HTT-Q103 induced, cytoprotection, ATP luminescence, 40 h; AID 1471; Potency, µM (highest dose often 56.4 µM), for the others: cytoprotection (ATP increase), hits mostly activators; active means well fitted curve in the direction sought with a large enough effect; inconclusive means small, poorly fitted or top-dose-only effect, or another doubt; inactive means no such curve, though single readings can be large; an effect the other way counts as inactive or inconclusive; further: potency means the concentration at half of the fitted maximal effect; % of control where 0% means no effect; nearly all actives have a fitted effect of over 45% in size
#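 ATP quantification (ATPlite) reports survival of PC12 cells in which tebufenozide, 100 nM final, switches on Htt exon 1 with 103 glutamines linked to GFP; compounds are titrated.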
# ALDH1A1 block – blocks purified human ALDH1A1 activity; P00352; 220,000 compounds, 7.3% hits; AID 1030; Potency, µM (series often up to 75.3 µM), inactives show top-dose activity, negative = inhibition, usual class: inhibitors; Purified ALDH1A1, NADH fluorescence, propionaldehyde substrate;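 further: potency means the concentration at half of the fitted maximal effect; plate controls were no enzyme wells and a reference inhibitor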
# RGS12 GoLoco inh – inhibitors of human Gai1-RGS12 GoLoco interaction (red fluorophore) | P63096 | Gai1:RGS12 GoLoco peptide FP, rhodamine, 10 min | 230,000 compounds, 0.44% hits | Potency, µM (series often up to 61.6 µM), inactives show at the highest dose activity, negative = inhibition, actives largely listed as inhibitors; active means well fitted inhibition curve with a large enough effect, not every such curve was filed as active; inactive means no such curve, though single readings can be large or run the other way; further: potency means the concentration at half of the fitted maximal effect; on the % scale 0 is the no-effect control and ±100 the full control effect; nearly all actives have a fitted effect of over 30% in size
# Target sequence (P63096 whole entry, looked up): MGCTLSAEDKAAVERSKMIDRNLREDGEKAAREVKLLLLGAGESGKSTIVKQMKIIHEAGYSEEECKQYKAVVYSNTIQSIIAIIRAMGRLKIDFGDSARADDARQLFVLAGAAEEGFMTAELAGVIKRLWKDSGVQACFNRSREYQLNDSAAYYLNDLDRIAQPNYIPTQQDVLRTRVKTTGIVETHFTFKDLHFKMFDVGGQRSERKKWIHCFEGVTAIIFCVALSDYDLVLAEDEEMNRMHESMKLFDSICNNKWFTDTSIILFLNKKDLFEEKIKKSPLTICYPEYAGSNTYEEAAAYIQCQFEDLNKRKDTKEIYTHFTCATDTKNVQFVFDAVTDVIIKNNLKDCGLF
# HPGD block – blocks human HPGD enzyme activity; P15428; purified HPGD, NADH fluorescence kinetic, PGE2 substrate; Potency, µM, inactives show top-dose activity change, negative = inhibition, usual class: inhibitors; 150,000 compounds, 4.3% hits; further: potency means the concentration at half of the fitted maximal effect; on the % scale 0 is the no-effect control and ±100 the full control effect
# Target sequence (P15428 whole entry, looked up): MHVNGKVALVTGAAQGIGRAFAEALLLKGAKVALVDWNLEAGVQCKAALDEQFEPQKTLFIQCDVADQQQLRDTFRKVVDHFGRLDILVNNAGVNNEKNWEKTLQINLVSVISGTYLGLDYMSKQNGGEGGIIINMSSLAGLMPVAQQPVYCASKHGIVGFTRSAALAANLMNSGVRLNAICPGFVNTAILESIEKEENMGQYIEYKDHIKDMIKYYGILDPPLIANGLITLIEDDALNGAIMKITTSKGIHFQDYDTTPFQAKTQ
#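 20 nM HPGD preincubated 15 min at room temperature with compound in 50 mM Tris-HCl pH 8, 0.01% Tween 20. Started with 1 mM NAD+ and 30 uM prostaglandin E2; NADH fluorescence (360/450 nm) read 5 times over 30-s intervals, last minus first.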
# Starred values were filed as active, the others as inactive; ? = inconclusive; . = no result shown; [ ] = another dose, or the depositor's remark. Rows were chosen to be rich in hits. Some 11% of all compounds tested hit in one or more screens of this group. Unless noted, the call rests on the fitted dose curve; in most records, active means well fitted inhibition curve with a large enough effect (not every such curve was filed as active); inconclusive means small, poorly fitted or top-dose-only effect, or another doubt; inactive means no such curve, though single readings can be large or run the other way.
SMILES,HttQ103 aggreg,PNC inhibitor,HTT cytoprotect,ALDH1A1 block,RGS12 GoLoco inh,HPGD block
Cc1cc(O)ccc1N/C=C(\C#N)c1nc2ccccc2o1,-12%,-5,-20%[10 µM],-8%,-39%,?
CC1CCc2c(sc3nc(CN4CCOCC4)nc(Sc4ccccc4)c23)C1 (stereo not given),30%,11,-3%[10 µM],25µM*,5%,-6%
CCN1C(=O)/C(=C/c2cnn(CC)c2C)SC1=S,6%,10,.,2µM*,14%,-15%
Cc1sc2ncnc(N/N=C/c3ccc(O)cc3)c2c1C,-31%,11,8%[10 µM],-1%,-11%,-17%
O=C(COc1ccccc1N1C(=O)C2C3C=CC(C3)C2C1=O)c1ccccc1 (stereo not given),-13%[9.22 µM],.,-4%[10 µM],.,1%,.
CCCOc1ccc(C(=O)NNC(=S)NC(=O)c2cc(-c3ccccc3)nc3ccccc23)cc1,7.1µM*,11,16%,-10%,9%,-9%
CC(C)(C)C1CCC(OC(=O)C[N+]2(C)CCCC2)CC1 (stereo not given),-32%,.,-46%,-1%,7.1µM*,.
O=[N+]([O-])c1ccc(OCC2CC(c3ccccc3)=NO2)cc1 (stereo not given),1%[9.22 µM],.,15%[10 µM],.,4%,.
FC(F)(F)c1ccccc1-c1ccc2ncnc(N3CCOCC3)c2c1,.,.,15%,?,6%,.
COc1ccc(C(=O)N2CCC3(CC2)CN(CC(C)C)C3)cc1,.,.,-20%,0%,10%,-13%
CC1(C)OC(=O)C(=CNc2cccc(O)c2)C(=O)O1,0%,-19,-4%,?,12%,-13%
O=c1c(-c2ccc3c(c2)OCCO3)coc2cc(O)cc(O)c12,-17%,-29,-10%[1.9 µM],16µM*,33%,28µM*
O=C1C=C(N2CCCCC2)C2(CCCCC2)O1,.,.,.,10µM*,7%,.
COc1ccc(Oc2ncc3nc(-c4cccc(C#N)c4)c(=O)n(Cc4cccc(OC)c4)c3n2)cc1,.,.,-23%,-6%,0%,.
CCOc1ccc(C(C#N)N2CCOCC2)cc1OC (stereo not given),-2%,27,13%,10µM*,-15%,-13%
CNC(=S)NNC(=O)c1cn(C)nc1C,7%,.,.,-5%,6%,.
Cc1cc(C(=O)CCC(=O)N2CCN(S(=O)(=O)c3cccs3)CC2)c(C)s1,-4%,-100*,4%[10 µM],-10%,5%,-7%
Cc1ccc(S(=O)(=O)Nc2ccc(Cl)cc2)cc1NC(=O)c1cc2c(s1)CCCC2,?,55,38%[10 µM],-7%,8%,-14%
COC(=O)N1CC=CC1(C)C(=O)O (stereo not given),.,.,6%,5%,-5%,-6%
CCCCC[C@H](O)/C=C/C1=C(CCCCCCC(=O)O)C(=O)CC1,17%,-115*,?,0%,6%,-8%
O=C(O)Cc1ccc(C(=O)c2ccccc2)s1,-10%,30,-6%,-12%,7%,?
CCNC(=S)Nc1ccc(OCC)cc1,-6%,-86*,17%[10 µM],4%,-3%,0%
CC1(C)CC(N=C=O)CC(C)(CN=C=O)C1 (stereo not given),.,.,9%,?,22%,-4%
COc1ccc(CN2CCN(C(=O)c3ccco3)CC2)cc1OC,20%,.,-4%,20µM*,8%,.
Cc1ccc(-n2nnnc2CN2CCCCC2)cc1,.,.,.,5%,5%,.
SMILES,HttQ103 aggreg,PNC inhibitor,HTT cytoprotect,ALDH1A1 block,RGS12 GoLoco inh,HPGD block
CC(=O)Nc1ccc(Nc2ccc3nonc3c2[N+](=O)[O-])cc1,8%,.,-15%,22µM*,4%,.
Cc1nc2c3ccccc3nc(SCC(=O)N3CC(C)CC(C)C3)n2n1 (stereo not given),19%,16,-2%,7.1µM*,6%,?
OC(CCN1CCOCC1)(c1ccc(Cl)cc1)C1CCCCC1 (stereo not given),-8%,-9,5%[10 µM],7.1µM*,-2%,3%
OCC1OC(C#Cc2ccccc2)C=CC1O (stereo not given),.,.,-15%[10 µM],-2%[13.5 µM],.,.
Cc1ccc(N2CCN(C(=S)c3ccc(-c4ccccc4[N+](=O)[O-])o3)CC2)cc1,15%[9.22 µM],.,14%[10 µM],.,-2%,.
Cc1ccc(C(CC(=O)NCc2ccco2)c2ccccc2)c(O)c1 (stereo not given),5%,6,-9%,-8%,-3%,16µM*
C/C(CCC12CC3CC(CC(C3)C1)C2)=N\NC(N)=S,-15%[9.22 µM],5,2.8µM*,?,-3%,-13%
Cc1ccc(NC(=O)C2C3/C=C\CCCCC32)cc1 (stereo not given),0%,-81*,1%[10 µM],2%,11%,-2%
CC(=O)c1cc(NC(=O)c2ccc(C)cc2)c(=O)oc1/C=C/N(C)C,1%,36,-3%[10 µM],?,4%,-9%
O=c1c(CCc2ccccc2)nc2cnc(N3CCOCC3)nc2n1C[C@H]1CCCO1,.,.,-5%,?,3%,?
COc1ccccc1N/N=C/c1ccc2c(c1)OCO2,?,?,22%[10 µM],?,0%,16µM*
CCOc1cccc(OCCOc2ccccc2[N+](=O)[O-])c1,8%,37,-9%,-4%,7%,-14%
Cc1cc(C=C2C(=O)c3ccccc3C2=O)c(C)n1C,22%,3,-11%[10 µM],?,-8%,-15%
CN(C)CCCC1(c2ccc(F)cc2)OCc2cc(C#N)ccc21 (stereo not given),14%,-115*,.,?,2%,0%
CCCCc1nnc(NC(=O)CN2C(=O)c3ccccc3C2=O)s1,13%,.,15%,0%,5%,.
CCC(=O)NC(=S)Nc1cccc(NC(=O)CC)c1,8%,?,-16%,-2%,7%,-8%
COC(=O)C1=C(C)NC(C)=C(C(=O)OC)C1c1ccco1,14%[9.22 µM],.,1%[10 µM],.,7%,.
NS(=O)(=O)c1ccc(NC=C2C(=O)OC3(CCCCC3)OC2=O)cc1,1%,-23,-9%,1.9µM*,-22%,35µM*
CC1CCC(C(C)C)[C@H](O)C1 (stereo not given in full),.,.,-28%,-2%,8%,-11%
COC(=O)c1ccccc1NC(=O)NCC1CCCO1 (stereo not given),-17%,-122*,-5%[10 µM],?,-2%,?
COc1ccnc(CSC(N)=Nc2cccc(C(F)(F)F)c2)c1,27%,18,.,20µM*,-4%,-13%
O=C(CCNc1cccc(Cl)c1)c1cccs1,-5%,-5,5%,1.3µM*,6%,-12%
COc1ncc2ncc(=O)n(CCc3ccccc3)c2n1,.,.,-61%,?,14%,.
